Inconclusive results are not listed. The source made the active and inactive calls. Rule for the calls, unless noted: active = hit-call score of the fitted dose curve at least 0.9, where 1 is the maximum; inconclusive = response in the unintended direction; inactive = score below 0.9.

The nature of assay [1]: TOX21_p53_BLA_p2_viability: Viability Assessment in the Tox21 HCT-116 p53 Agonism Beta-lactamase Assay, Phase 2 (AID 2283591).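 Note: actives lower the ATP signal meaning cytotoxicity.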 Summed up:
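HCT-116 p53-bla cells (4000/well) rested 5 h at 37C, then received compounds in DMSO (217-fold dilution) for 16 h at 37C, 5% CO2. After the CCF4 read, CellTiter-Glo was added; ATP luminescence was read after 30 min at room temperature.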

The nature of assay [2]: TOX21_p53_BLA_p3_viability: Viability Assessment in the Tox21 HCT-116 p53 Agonism Beta-lactamase Assay, Phase 3 (AID 2283593).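 Note: cells exposed to compound for 16 h before reading.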 Summed up: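 HCT-116 cells (4000/well) rested 5 h at 37C, then got DMSO compounds by pin tool (217-fold dilution) for 16 h at 37C, 5% CO2. After the bla read, CellTiter-Glo was added and luminescence read at 30 min, room temperature.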
Assay [3] has as its target Cellular tumor antigen p53 (Homo sapiens) (UniProt P04637). Briefly: TOX21_p53_BLA_p3_ratio: Tox21 HCT-116 p53 Agonism Beta-lactamase Assay, Ratio, Phase 3 (AID 2283596). Summed up:
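Cells were seeded at 4000/well, rested 5 h at 37C, then dosed with DMSO compound solutions (217-fold dilution) for 16 h. CCF4-AM substrate was loaded for 2 h at room temperature, and the 460/530 nm emission ratio was fitted for gain of signal versus DMSO.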

Assay [4] can be described thus: TOX21_p53_BLA_p5_viability: Viability Assessment in the Tox21 HCT-116 p53 Agonism Beta-lactamase Assay, Phase 5 (AID 2283600). The procedure, abridged: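 Workflow: seed 4000 cells per well, wait 5 h, add compounds (DMSO, 217-fold dilution), incubate 16 h, load CCF4-AM 2 h, add CellTiter-Glo, read luminescence after 30 min.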
Assay [5] concerns the target Cellular tumor antigen p53 (Homo sapiens) (UniProt P04637). The experiment in a line: TOX21_p53_BLA_p5_ratio: Tox21 HCT-116 p53 Agonism Beta-lactamase Assay, Ratio, Phase 5 (AID 2283599). Summed up: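 HCT-116 cells carrying a p53-inducible beta-lactamase reporter were seeded at 4000 cells/well and dosed after 5 h with compound in DMSO (217-fold dilution). After 16 h at 37C, CCF4-AM substrate was added for 2 h, and the 460/530 nm emission ratio was scored as gain-of-signal versus DMSO.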

Assay [6] shares this target. The experiment in a line: TOX21_p53_BLA_p4_ratio: Tox21 HCT-116 p53 Agonism Beta-lactamase Assay, Ratio, Phase 4 (AID 2283601). Summed up:
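HCT116 cells carrying an inducible beta-lactamase reporter were plated at 4000 cells/well, rested 5 h, then exposed to compounds in DMSO (217-fold dilution) for 16 h at 37C. CCF4-AM substrate was loaded 2 h at room temperature; 460/530 nm emission ratio scored gain-of-signal versus DMSO.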

Assay [7] addresses PGR (gene 5241) (UniProt P06401). Briefly: TOX21_PR_BLA_Followup_Antagonist_ratio: Tox21 HEK293 Progesterone Receptor (PR) Antagonism Beta-lactamase Follow-Up Assay, Ratio (AID 2283934).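 Note: PR-UAS-bla HEK293T cells stimulated with 1 nM R5020 agonist for 16 hr.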 The procedure, abridged: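 Readout is the blue/green (ch2/ch1) substrate cleavage ratio after 2 hours at room temperature, following 16 hr co-treatment of PR-bla HEK293T cells with compound and 1nM promegestone. Multiplexed CellTiter-Glo viability flags cytotoxicity; DMSO baseline.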

The nature of assay [8]: TOX21_PR_BLA_Followup_Agonist_viability: Viability Assessment in the Tox21 HEK293 Progesterone Receptor (PR) Agonism Beta-lactamase Follow-Up Assay (AID 2283935).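 Note: signal loss means lower viability so actives are cytotoxic.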 The procedure, abridged:
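Run multiplexed with the beta-lactamase FRET read, this endpoint measures ATP by CellTiter-Glo luminescence (30 min, room temperature). PR-UAS-bla HEK293T cells received compound 6 hr after plating and were then incubated 16 hr at 37C in 2% stripped serum.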

Assay [9] deals with PGR (gene 5241) (UniProt P06401). The experiment in a line: TOX21_PR_LUC_Followup_Antagonist: Tox21 HEK293 Progesterone Receptor (PR) Antagonism Luciferase Follow-Up Assay (AID 2283938).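 Note: curve fitted upward as signal gain over DMSO baseline despite antagonist label.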 The procedure, abridged:
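Cells are grown 5 days in charcoal-stripped-FBS assay medium, plated, left 5 h, then dosed with compound and incubated 16 h. ONE-Glo reagent is added and luminescence read after 30 min.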

A short description of assay [10]: TOX21_PR_LUC_Followup_Agonist_viability: Viability Assessment in the Tox21 HEK293 Progesterone Receptor (PR) Agonism Luciferase Follow-Up Assay (AID 2283941).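 Note: loss of signal means cytotoxicity so actives lower viability.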 Summed up:
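Cytotoxicity counter-readout in the PR-A luciferase reporter line HEK293, with 16 h compound exposure at 37C after cells were cultured in charcoal-stripped serum. Cellular ATP quantified by CellTiter-Glo luminescence.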

Assay [11] is described as follows: TOX21_p53_BLA_p4_viability: Viability Assessment in the Tox21 HCT-116 p53 Agonism Beta-lactamase Assay, Phase 4 (AID 2283597).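 Note: hits lower the luminescence signal meaning cytotoxicity.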 Summed up: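 Readout: ATP luminescence (CellTiter-Glo), measured 30 min after reagent addition at RT. The reagent followed a 2 h CCF4-AM incubation, and the cells had been exposed to compound for 16 h at 37C.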
Assay [12] in a line: CCTE_Harrill_HTTr_Viability_MCF7: CCTE's 6-hour Cell Viability Assessment for the High-Throughput Transcriptomics (HTTr) Platform, in MCF-7 cells cultured in DMEM + 10% fetal bovine serum, Harrill Lab (AID 2284010; active = hit-call score of the fitted dose curve at least 0.9, where 1 is the maximum; inactive = score below 0.9). Summed up: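 Propidium iodide exclusion, imaged by high-content analysis, gauged viability after a six-hour exposure across eight concentrations. Cells were MCF-7 grown in DMEM with 10% fetal bovine serum; fits run in both directions against DMSO.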

Assay [13] in a line: CCTE_Harrill_HTTr_Apoptosis_MCF7: CCTE's 6-hour Apoptosis Assessment for the High-Throughput Transcriptomics (HTTr) Platform, in MCF-7 cells cultured in DMEM + 10% fetal bovine serum, Harrill Lab (AID 2284011; active = hit-call score of the fitted dose curve at least 0.9, where 1 is the maximum; inactive = score below 0.9). The procedure, abridged: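 MCF-7 (DMEM + 10% FBS), 384-well; 8-pt dilution series, 6 h chemical exposure; caspase-3/7 activation via CellEvent Caspase 3/7 Green, HCI; bidirectional fit vs DMSO.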

Chain of Cellular tumor antigen p53 (Homo sapiens) (P04637 whole entry, looked up): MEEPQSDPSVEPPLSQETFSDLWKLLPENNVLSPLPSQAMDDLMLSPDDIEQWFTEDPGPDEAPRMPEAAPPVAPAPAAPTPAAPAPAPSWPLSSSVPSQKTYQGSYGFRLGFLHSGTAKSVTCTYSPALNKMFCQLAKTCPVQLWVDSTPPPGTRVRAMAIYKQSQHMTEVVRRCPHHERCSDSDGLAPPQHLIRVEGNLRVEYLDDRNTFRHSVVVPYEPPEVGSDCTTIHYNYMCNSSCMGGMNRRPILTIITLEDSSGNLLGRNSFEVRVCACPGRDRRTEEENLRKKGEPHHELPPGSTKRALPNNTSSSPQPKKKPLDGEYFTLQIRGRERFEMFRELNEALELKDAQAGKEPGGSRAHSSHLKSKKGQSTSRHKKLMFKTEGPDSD
Chain of PGR (gene 5241) (P06401 whole entry, looked up): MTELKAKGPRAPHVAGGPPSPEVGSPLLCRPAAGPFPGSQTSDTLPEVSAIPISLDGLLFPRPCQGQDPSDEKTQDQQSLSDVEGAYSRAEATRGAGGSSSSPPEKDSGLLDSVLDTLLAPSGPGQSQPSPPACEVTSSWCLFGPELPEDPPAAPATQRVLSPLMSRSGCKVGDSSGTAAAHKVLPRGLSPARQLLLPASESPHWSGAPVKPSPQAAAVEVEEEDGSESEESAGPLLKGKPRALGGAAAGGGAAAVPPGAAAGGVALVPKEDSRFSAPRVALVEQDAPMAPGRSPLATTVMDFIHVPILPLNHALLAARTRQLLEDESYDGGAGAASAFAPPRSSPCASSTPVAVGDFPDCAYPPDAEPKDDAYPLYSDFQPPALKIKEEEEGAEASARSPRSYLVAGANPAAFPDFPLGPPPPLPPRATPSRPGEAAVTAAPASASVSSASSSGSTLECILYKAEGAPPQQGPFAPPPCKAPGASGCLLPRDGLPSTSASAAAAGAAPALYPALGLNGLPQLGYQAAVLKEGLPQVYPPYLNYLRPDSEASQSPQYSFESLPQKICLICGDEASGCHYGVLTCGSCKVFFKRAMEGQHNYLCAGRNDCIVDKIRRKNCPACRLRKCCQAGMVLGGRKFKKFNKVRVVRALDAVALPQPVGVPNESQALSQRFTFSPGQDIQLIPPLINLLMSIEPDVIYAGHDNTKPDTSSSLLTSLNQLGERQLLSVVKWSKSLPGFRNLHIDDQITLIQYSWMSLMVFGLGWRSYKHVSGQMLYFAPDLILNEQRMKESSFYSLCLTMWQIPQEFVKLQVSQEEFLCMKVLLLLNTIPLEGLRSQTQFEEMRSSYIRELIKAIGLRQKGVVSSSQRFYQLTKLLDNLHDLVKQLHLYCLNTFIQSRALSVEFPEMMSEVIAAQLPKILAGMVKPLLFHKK

With `O=S(O)CNc1ccc(S(=O)(=O)c2ccc(NCS(=O)O)cc2)cc1`, the outcome in assay [1], in assay [2], in [3] and in assay [4] was inactive.
Regarding `Nc1ccccc1S(=O)(=O)c1ccccc1`, the molecule was called inactive in assay [1], in assay [2], in [3], in assay [5], in assay [4] and in assay [6]. For the same molecule, the result in assay [7], in [8], in assay [9] and in [10] was inactive.
One may read the AC50 as the midpoint of the concentration-response curve, whichever way the signal moves. For `CCC(COC(=O)CCS)(COC(=O)CCS)COC(=O)CCS`, the call in [1], in [2] and in assay [4] was inactive. The AC50 in assay [3] is 72.1 µM (active).
Take `Nc1nc2c(c(=O)[nH]1)N(C=O)C(CNc1ccc(C(=O)N[C@@H](CCC(=O)O)C(=O)O)cc1)CN2` (some centres not stated): the result in assay [1], in assay [2], in assay [3], in assay [5] and in assay [6] was inactive.
With `CO[C@H]1C[C@H](O[C@H]2[C@H](C)[C@@H](O[C@@H]3O[C@H](C)C[C@H](N(C)C)[C@H]3OC(C)=O)[C@@H](C)C[C@]3(CO3)C(=O)[C@H](C)[C@@H](OC(C)=O)[C@@H](C)[C@@H](C)OC(=O)[C@@H]2C)O[C@@H](C)[C@@H]1OC(C)=O`, the molecule was called inactive in assay [1], in assay [2], in [3], in assay [5] and in assay [4].
For `CN(C)CCOC1=Cc2ccccc2Sc2ccc(Cl)cc21`, the call in assay [1] and in [2] was inactive. Moreover, the AC50 in assay [11] was 35.4 µM (active).
For the molecule `Oc1cc2c(cc1O)[C@H]1c3ccc(O)c(O)c3OC[C@@]1(O)C2`, the molecule was classed as inactive in assay [1], in assay [2], in [11] and in assay [5].
Take `O=C(NC1CCN(CCc2c[nH]c3ccccc23)CC1)c1ccccc1`: the call in assay [1], in [2], in assay [3] and in assay [6] was inactive.
For the molecule `NC[C@H]1O[C@H](O[C@H]2[C@H](O)[C@@H](O[C@H]3O[C@H](CO)[C@@H](O)[C@H](N)[C@H]3O)[C@H](N)C[C@@H]2N)[C@H](N)C[C@@H]1O`, the result in assay [1], in [2], in assay [3] and in [6] was inactive.
Consider `CCCC(=O)O[C@]1(C(=O)COC(C)=O)CC[C@H]2[C@@H]3C[C@H](F)C4=CC(=O)C=C[C@]4(C)[C@@]3(F)[C@@H](O)C[C@@]21C`, for which the molecule was classed as inactive in assay [1], in assay [2], in assay [11], in assay [5] and in assay [6].
On to `O=C(O)/C=C/C(O)c1ccc(Cl)cc1` (configuration not stated), for which the call in assay [1], in assay [2], in assay [11], in assay [5], in assay [4] and in assay [6] was inactive.
Turning to `COc1cc(Br)c(C[N+]2(CCOCCC3CCC4CC3C4(C)C)CCOCC2)cc1OC` (configuration not stated), the molecule was classed as inactive in assay [1], in assay [2], in [11], in [5] and in assay [4].
Turning to `CN(CCO)CC(O)Cn1cnc2c1c(=O)n(C)c(=O)n2C` (configuration not stated) (tested in a mixture with another compound), the molecule was called inactive in assay [1], in [2], in assay [11] and in assay [4].
As to `CC(=O)CCCCn1c(=O)c2c(ncn2C)n(C)c1=O`, the molecule was called inactive in [1], in assay [2], in [11], in [5], in assay [4] and in assay [6]. Besides, the result in assay [12] and in assay [13] was inactive.
As for `NC12CC3CC(CC(C3)C1)C2`, the molecule was classed as inactive in assay [1], in [2], in assay [11], in [5], in [4] and in assay [6].

Values taken from PubChem BioAssay (EPA / NIEHS).
